According to PubChem BioAssay (Tox21):
Records with an inconclusive call do not appear. Activity calls are given as the source filed them. Unless noted, calls come from the whole dose curve; as a rule, active = well fitted curve in the direction sought with a large enough effect in the repeat runs; inconclusive = weak or mixed curves; inactive = no such curve, though single readings can be large; an effect the other way counts as inactive or inconclusive.

Tests used:
[1] = qHTS assay to identify small molecule agonists of the estrogen receptor alpha (ER-alpha) signaling pathway in the presence of an antagonist - cell viability counter screen (AID 1259386);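 note: series mostly up to about 92 µM; cells exposed to compounds for 22 h at 37 °C before the viability read; nearly all actives have a fitted effect of over 30% in size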
How it was run: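 In this counter screen, compound effects on VM7Luc4E2 viability were tested in the presence of the antagonist ICI-182,780 at 10.0nM final. Compounds were dosed at 15 concentrations, exposure lasted 22hr, and the CellTiter-Fluor signal was read.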

[2] = biological target: Progesterone receptor (Homo sapiens) (UniProt P06401); experiment: qHTS assay to identify small molecule agonists of the progesterone receptor (PR) signaling pathway (AID 1346784; calls by dose curve; note: nearly all actives have a fitted effect of over 30% in size; note: potency is the fitted concentration of half-maximal effect)
Sequence of Progesterone receptor (Homo sapiens) (P06401 whole entry, looked up): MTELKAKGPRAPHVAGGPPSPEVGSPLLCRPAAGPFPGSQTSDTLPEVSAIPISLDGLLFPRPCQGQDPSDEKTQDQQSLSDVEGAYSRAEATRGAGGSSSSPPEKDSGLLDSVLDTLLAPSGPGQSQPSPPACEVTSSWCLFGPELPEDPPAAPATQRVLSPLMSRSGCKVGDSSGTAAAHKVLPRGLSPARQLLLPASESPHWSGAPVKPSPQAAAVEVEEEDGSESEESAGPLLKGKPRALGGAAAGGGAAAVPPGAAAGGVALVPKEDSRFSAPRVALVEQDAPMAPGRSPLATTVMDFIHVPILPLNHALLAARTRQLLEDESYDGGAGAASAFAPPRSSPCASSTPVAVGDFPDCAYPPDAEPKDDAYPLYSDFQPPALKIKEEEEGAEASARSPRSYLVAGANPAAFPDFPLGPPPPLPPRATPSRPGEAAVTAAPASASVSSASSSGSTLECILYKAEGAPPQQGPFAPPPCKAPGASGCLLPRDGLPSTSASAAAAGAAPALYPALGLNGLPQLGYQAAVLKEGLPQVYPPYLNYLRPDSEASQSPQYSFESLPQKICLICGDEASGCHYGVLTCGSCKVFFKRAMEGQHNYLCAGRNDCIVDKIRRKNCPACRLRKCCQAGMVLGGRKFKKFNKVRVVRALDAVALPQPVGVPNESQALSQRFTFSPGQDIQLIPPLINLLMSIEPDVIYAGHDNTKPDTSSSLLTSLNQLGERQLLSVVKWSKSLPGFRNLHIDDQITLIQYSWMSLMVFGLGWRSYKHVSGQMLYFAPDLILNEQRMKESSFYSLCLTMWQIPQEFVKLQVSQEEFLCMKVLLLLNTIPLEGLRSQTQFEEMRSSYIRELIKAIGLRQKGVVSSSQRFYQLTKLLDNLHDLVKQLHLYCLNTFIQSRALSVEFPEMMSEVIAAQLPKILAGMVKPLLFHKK
How it was run: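 HEK 293T PR-UAS-bla reporter cells, 2% charcoal-stripped FBS; 6 hr settle at 37C/5% CO2, compound (DMSO) 16 hr, LiveBLAzer B/G FRET substrate 2 hr RT, fluorescence intensity read.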

[3] = biological target: Progesterone receptor (Homo sapiens) (UniProt P06401); experiment: qHTS assay to identify small molecule antagonists of the progesterone receptor (PR) signaling pathway (AID 1346795; active = well fitted inhibition curve with a large enough effect in the signal ratio in the repeat runs, not every such curve was filed as active; the % refers to the signal ratio)
How it was run: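 Beta-lactamase reporter, HEK293T PR-UAS-bla line; 2% charcoal-stripped FBS; 6 hr pre-incubation, 37C/5% CO2. Compound + R5020 1 nM final, 16 hr. LiveBLAzer B/G FRET substrate, 2 hr RT; fluorescence intensity read.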

[4] = qHTS assay to identify small molecule antagonists of the progesterone receptor (PR) signaling pathway - cell viability counter screen (AID 1346798); note: series mostly up to about 92 µM; nearly all actives have a fitted effect of over 50% in size
How it was run: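 Luminescence readout (CellTiter-Glo, 30 min, RT) of viability in PR-UAS-bla HEK293T cells exposed to compound and R5020 agonist for 16 hr at 37C, 5% CO2; run in the same wells as the beta-lactamase reporter read.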

[5] = qHTS assay to identify small molecule agonists of the progesterone receptor (PR) signaling pathway - cell viability counter screen (AID 1346799; calls by dose curve; note: nearly all actives have a fitted effect of over 45% in size)
How it was run: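 HEK293T PR-UAS-bla, 3,000 cells/well, 2% charcoal-stripped FBS; 6 h settle, compound 16 h at 37C/5% CO2; LiveBLAzer 2 h RT, then CellTiter-Glo 30 min RT, luminescence read.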

[6] = qHTS assay to identify small molecule antagonists of the TGF-beta/Smad signaling pathway - cell viability counter screen (AID 1346824); note: nearly all actives have a fitted effect of over 50% in size
How it was run: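 Cytotoxicity counter-screen run in the same wells as the beta-lactamase Smad reporter read: CellTiter-Glo luminescence after 30 min at room temperature. HEK 293T SBE-bla cells had 5 hr compound exposure at 37 C with TGF-beta1 (0.25 ng/mL stock).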

[7] = qHTS assay to identify small molecule agonists of the TGF-beta/Smad signaling pathway (AID 1346859; active = well fitted activation curve with a large enough effect in the signal ratio in the repeat runs, not every such curve was filed as active; the % refers to the signal ratio; note: series mostly up to about 77 µM)
How it was run: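 Read-out: fluorescence at 460 and 530 nm (405 nm excitation) after a 2 hr room-temperature incubation with beta-lactamase FRET substrate. SBE-bla HEK 293T cells had been treated with test compounds for 5 hr at 37 C.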

[8] = biological target: Thyrotropin-releasing hormone receptor (Homo sapiens) (UniProt P34981); experiment: qHTS assay to identify small molecule antagonists of the thyrotropin-releasing hormone receptor (TRHR) signaling pathway (AID 1346877; active = well fitted inhibition curve with a large enough effect in the repeat runs, not every such curve was filed as active; note: series mostly up to about 51 µM)
Sequence of Thyrotropin-releasing hormone receptor (Homo sapiens) (P34981 whole entry, looked up): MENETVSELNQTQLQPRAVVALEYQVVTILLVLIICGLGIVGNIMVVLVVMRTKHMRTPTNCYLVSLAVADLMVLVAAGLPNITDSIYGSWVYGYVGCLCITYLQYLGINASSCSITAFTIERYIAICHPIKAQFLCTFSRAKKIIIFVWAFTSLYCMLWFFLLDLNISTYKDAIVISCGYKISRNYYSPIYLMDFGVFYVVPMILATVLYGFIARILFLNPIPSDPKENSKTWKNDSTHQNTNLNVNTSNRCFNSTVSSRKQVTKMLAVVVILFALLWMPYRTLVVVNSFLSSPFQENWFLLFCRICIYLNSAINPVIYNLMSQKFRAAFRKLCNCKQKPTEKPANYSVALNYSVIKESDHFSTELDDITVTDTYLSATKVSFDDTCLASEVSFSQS
How it was run: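 Kinetic fluorescence (3 min, 1 s resolution) following stimulation with TRH at 1 nM final; HEK293 cells bearing human TRHR; 5 min compound preincubation at RT; concentration-response over 15 points, triplicates.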

[9] = biological target: Thyrotropin-releasing hormone receptor (Homo sapiens) (UniProt P34981); experiment: qHTS assay to identify small molecule agonists of the thyrotropin-releasing hormone receptor (TRHR) signaling pathway (AID 1346891; calls by dose curve;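 note: HEK293 cells expressing TRHR with calcium dye readout; series mostly up to about 58 µM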)
How it was run: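 HEK293/TRHR cells, 1500 per well, 18 h 37 °C; Ca dye 2 h 37 °C; pin-tool compound addition (agonist mode); kinetic fluorescence 3 min, 1 s reads; 15 concentrations, triplicate.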

[10] = Human pregnane X receptor (PXR) small molecule agonists, qHTS cell viability counter screen (AID 1346977); note: nearly all actives have a fitted effect of over 50% in size
How it was run: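 Fluorescence read-out (CellTiter-Fluor) of viability in PXR-Luc HepG2 cells, multiplexed with the luciferase agonist read. Compounds in DMSO added after 5hr plating; 24hr total exposure at 37C, 5% CO2.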

[11] = Caspase-3/7 induction in HepG2 cells by small molecules, qHTS assay (AID 1346978); note: nearly all actives have a fitted effect of over 15% in size
How it was run: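 Caspase-3/7 induction was measured by Caspase-Glo 3/7 luminescence (30 min, room temperature) after a 17 hr compound exposure of wild-type HepG2 cells seeded at 2,000 per well and pre-incubated 5 hr.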

[12] = Caspase-3/7 induction in CHO-K1 cells by small molecules, qHTS cell viability counter screen (AID 1346979); note: nearly all actives have a fitted effect of over 35% in size
How it was run: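 CHO-K1 wt, 1,500 cells/well; 5hr pre-incubation 37C/5% CO2; compound pin transfer (DMSO); 16hr exposure; CellTiter-Fluor added, 1hr, fluorescence read.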

[13] = Caspase-3/7 induction in CHO-K1 cells by small molecules, qHTS assay (AID 1346980); note: nearly all actives have a fitted effect of over 15% in size
How it was run: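 Luminescent Caspase-Glo 3/7 read (30min, room temperature) quantified apoptosis induction. Cells were wild-type CHO-K1, treated with compound for 17hr at 37 C and 5% CO2.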

[14] = Caspase-3/7 induction in HepG2 cells by small molecules, qHTS cell viability counter screen (AID 1346981); note: series mostly up to about 92 µM; nearly all actives have a fitted effect of over 30% in size
How it was run: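 In this quantitative HTS counter screen, compounds delivered in DMSO were left on unmodified HepG2 cells for 16 hr at 37 C. Viability was then determined fluorometrically with CellTiter-Fluor, in parallel with caspase-3/7 induction in the same wells.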

[15] = biological target: Nuclear receptor subfamily 1 group I member 2 (Homo sapiens) (UniProt O75469); experiment: CYP3A4 induction through human pregnane X receptor (PXR) by small molecules, qHTS assay (AID 1346984); note: nearly all actives have a fitted effect of over 40% in size
Sequence of Nuclear receptor subfamily 1 group I member 2 (Homo sapiens) (O75469 whole entry, looked up): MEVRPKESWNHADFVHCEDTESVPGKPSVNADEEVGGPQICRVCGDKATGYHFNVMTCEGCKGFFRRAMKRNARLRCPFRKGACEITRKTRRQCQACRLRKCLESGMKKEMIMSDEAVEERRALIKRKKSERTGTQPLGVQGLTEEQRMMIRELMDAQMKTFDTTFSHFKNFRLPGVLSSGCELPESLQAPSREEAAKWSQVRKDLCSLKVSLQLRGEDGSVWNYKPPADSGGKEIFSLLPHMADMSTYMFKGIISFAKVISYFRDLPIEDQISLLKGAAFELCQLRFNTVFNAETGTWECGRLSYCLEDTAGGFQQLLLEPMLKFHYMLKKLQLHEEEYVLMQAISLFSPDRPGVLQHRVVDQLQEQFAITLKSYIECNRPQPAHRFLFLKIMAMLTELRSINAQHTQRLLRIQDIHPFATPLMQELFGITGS
How it was run: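 Induction measured in HepG2-based DPX-2 cells co-expressing human PXR and a CYP3A4 promoter-driven luciferase. After a 24-hour compound exposure, cells received CYP3A4 luciferin substrate at 3uM final for 3 hours, and light output was then recorded.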

[16] = biological target: Nuclear receptor subfamily 1 group I member 2 (Homo sapiens) (UniProt O75469); experiment: Human pregnane X receptor (PXR) activation by small molecules, qHTS assay (AID 1346985); note: nearly all actives have a fitted effect of over 40% in size
How it was run: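 DPX-2 cells (HepG2 co-transfected with a PXR response element and a CYP3A4-promoter luciferase construct) were seeded at 2,000 per well, rested 5 hr at 37C, then exposed to DMSO-dissolved compounds for 24 hr. Activation was read as luciferase luminescence.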

[17] = biological target: Cytochrome P450 2D6 (Homo sapiens) (UniProt P10635); experiment: Cytochrome P450 Family 2 Subfamily D Member 6 (CYP2D6) small molecule antagonists: luciferase reporter qHTS assay (AID 1671196); note: nearly all actives have a fitted effect of over 50% in size; note: potency is the fitted concentration of half-maximal effect; for activity change, negative = inhibition: series mostly up to about 120 µM
Sequence of Cytochrome P450 2D6 (Homo sapiens) (P10635 whole entry, looked up): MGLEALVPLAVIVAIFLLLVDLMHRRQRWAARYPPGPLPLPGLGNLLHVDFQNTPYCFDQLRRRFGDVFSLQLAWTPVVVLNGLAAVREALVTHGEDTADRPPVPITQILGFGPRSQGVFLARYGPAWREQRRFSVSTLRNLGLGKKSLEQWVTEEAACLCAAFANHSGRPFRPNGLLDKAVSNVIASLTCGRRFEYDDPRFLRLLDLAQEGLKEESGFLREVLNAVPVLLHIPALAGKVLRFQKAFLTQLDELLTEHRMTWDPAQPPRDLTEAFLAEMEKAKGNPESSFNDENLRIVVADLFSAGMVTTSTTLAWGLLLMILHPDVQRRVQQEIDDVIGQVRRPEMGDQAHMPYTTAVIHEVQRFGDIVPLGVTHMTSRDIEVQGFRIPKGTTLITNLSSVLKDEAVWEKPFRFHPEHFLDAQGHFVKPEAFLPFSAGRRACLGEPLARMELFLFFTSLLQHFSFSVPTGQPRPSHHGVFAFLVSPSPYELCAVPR
How it was run: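 Test chemicals meet CYP2D6 plus proluciferin substrate (10 min, RT); NADPH regenerating solution then drives turnover for 1 h. Detection reagent halts the reaction; luminescence measured after 20 min.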

[18] = qHTS assay to identify small molecule agonists of the TGF-beta/Smad signaling pathway - cell viability counter screen (AID 1346829); note: top concentration of the series differs between compounds; nearly all actives have a fitted effect of over 45% in size
How it was run: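 Luminescence from CellTiter-Glo, read after a 30 min room-temperature incubation, gives cell viability of SBE-bla HEK 293T cells treated 5 hr with compounds at 37 C.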

[19] = biological target: Nuclear receptor subfamily 1 group I member 2 (Homo sapiens) (UniProt O75469); experiment: Human pregnane X receptor (PXR) small molecule agonists, qHTS assay (AID 1346982); note: nearly all actives have a fitted effect of over 35% in size; note: potency is the fitted concentration of half-maximal effect
How it was run: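 Reporter HepG2 cells expressing PXR-Luc are cultured in charcoal-stripped FBS (5%), treated with compounds for 24 hr at 37 C, and assayed by ONE-Glo luminescence after 30 min at room temperature.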
% is set by controls: 0 for no effect and ±100 for the full control effect.

CN1CCN(c2c(F)cc3c(=O)c(C(=O)O)cn4c3c2OCN4C)CC1
inactive: activity change, negative = cytotoxicity [1] 0.0729% [at 19 µM] | activation [2] 1.06% [at 19 µM] | activity change, negative = inhibition [3] 0.0233% [at 18.9 µM] | activity change, negative = cytotoxicity [4] 10.3% [at 18.9 µM] | activity change, negative = cytotoxicity [5] 0.954% [at 19 µM] | viability change, negative = cytotoxic [6] 1.7% [at 15.8 µM] | activation [7] -0.914% [at 15.8 µM] | activity, negative = inhibition [8] 2.89% [at 10.5 µM] | activation [9] 0.19% [at 11.8 µM] | activity change, negative = cytotoxicity [10] 4.15% [at 19 µM] | caspase activation [11] 0.165% [at 19 µM] | activity change, negative = cytotoxicity [12] 3.06% [at 19 µM] | caspase-3/7 activation [13] 0.0403% [at 19 µM] | activity change, negative = cytotoxicity [14] 8.88% [at 19 µM] | Potency [15] | Potency [16] | activity change, negative = inhibition [17] -1.32% [at 23.6 µM]

CO[C@H]1O[C@H](CO)[C@@H](O)[C@H](O)[C@H]1O
inactive: Potency [1] | Potency [2] | Potency [3] | Potency [4] | Potency [5] | outcome [6] | outcome [18] | outcome [7] | outcome [8] | Potency [9] | Potency [10] | Potency [11] | Potency [12] | outcome [13] | Potency [14] | Potency [19] | Potency [17]

Cc1ccccc1N1C(=O)c2cc(S(N)(=O)=O)c(Cl)cc2NC1C (stereo unspecified)
inactive: Potency [1] | Potency [2] | Potency [3] | Potency [4] | Potency [5] | outcome [6] | outcome [18] | outcome [7] | Potency [10] | Potency [11] | Potency [12] | outcome [13] | Potency [14] | Potency [17]
active: Potency [19] 5.31 µM

C=CC(C)(O)CCCC(C)CCCC(C)CCCC(C)C (stereo unspecified)
active: Potency [2] 13.6 µM | Potency [19] 24.2 µM
inactive: Potency [1] | Potency [3] | Potency [4] | outcome [6] | outcome [18] | outcome [7] | outcome [8] | Potency [9] | Potency [10] | Potency [11] | Potency [12] | outcome [13] | Potency [14]

O=C(O)c1ccc(CO)o1
inactive: Potency [1] | Potency [2] | Potency [3] | Potency [4] | Potency [5] | outcome [6] | outcome [18] | outcome [7] | outcome [8] | Potency [9] | Potency [10] | Potency [11] | Potency [12] | outcome [13] | Potency [14]
active: Potency [17] 18.2 µM

C[Si]1(C)O[Si](C)(C)O[Si](C)(C)O1
inactive: Potency [1] | Potency [2] | Potency [3] | Potency [4] | Potency [5] | outcome [18] | outcome [7] | Potency [9] | Potency [10] | Potency [11] | Potency [12] | outcome [13] | Potency [14] | Potency [19] | Potency [17]

CC(N)CN (stereo unspecified)
inactive: Potency [1] | Potency [2] | Potency [3] | Potency [4] | Potency [5] | outcome [6] | outcome [18] | outcome [7] | outcome [8] | Potency [9] | Potency [10] | Potency [11] | Potency [12] | outcome [13] | Potency [14] | Potency [19]
